From PubChem BioAssay (NCI)
Compounds without any hit were thinned out: in the full panel of roughly 79,000, 15% have a hit. Unmarked numbers belong to inactive results. Active and inactive are the calls of the source. Rule as the data show it: active = growth inhibition above about 70%; inactive = the rest.

Key:
[1] = NCI Yeast Anticancer Drug Screen. Data for the rad52 strain (AID 147);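 also: 0% = growth of vehicle-treated control cultures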; conditions: S. cerevisiae rad52 mutant growth inhibition, active compounds read high
Summary of the method: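 Here a repair-compromised yeast strain receives each compound; its growth is then quantified and normalised to vehicle-only controls.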

[2] = NCI Yeast Anticancer Drug Screen. Data for the wt1 strain (AID 149);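 also: 0% = growth of vehicle-treated wt1 cultures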; conditions: S. cerevisiae wt1 strain (SPY 50644) growth inhibition, active compounds read high
Summary of the method: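 Vehicle-normalised growth inhibition; strain wt1; compound exposure.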

[3] = NCI Yeast Anticancer Drug Screen. Data for the rad50EPP+ strain (AID 151);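 also: 0% = growth of vehicle-treated control cultures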; conditions: S. cerevisiae rad50 mutant strain, active compounds read high
Summary of the method: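 Read-out is yeast growth inhibition relative to vehicle; cells used were the rad50EPP+ strain.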

[4] = NCI Yeast Anticancer Drug Screen. Data for the mgt1 strain (AID 153); conditions: S. cerevisiae mgt1 mutant growth inhibition, active compounds read high
Summary of the method: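 Measured: inhibition of mgt1 yeast growth by compound, normalized to vehicle-treated cultures.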

[5] = NCI Yeast Anticancer Drug Screen. Data for the rad50 strain (AID 155);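 also: 0% = growth of vehicle-only cultures of the same strain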; conditions: S. cerevisiae rad50 strain growth inhibition, active compounds read high
Summary of the method: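 A DNA repair-deficient yeast mutant serves as the test organism; compound-induced growth inhibition is calculated against vehicle-treated cells.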

[6] = NCI Yeast Anticancer Drug Screen. Data for the mec2-1 strain (AID 157); conditions: S. cerevisiae mec2-1 strain, active compounds read high
Summary of the method: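 Using mec2-1 yeast: add compound, measure growth, express inhibition versus vehicle-treated cultures.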

[7] = NCI Yeast Anticancer Drug Screen. Data for the rad14 strain (AID 159);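 also: 0% = growth of vehicle-treated control cultures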; conditions: S. cerevisiae rad14 strain growth inhibition, active compounds read high
Summary of the method: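 Vehicle-treated cultures served as the baseline for growth inhibition of a DNA repair-mutant yeast strain exposed to each compound.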

[8] = NCI Yeast Anticancer Drug Screen. Data for the sgs1 mgt1 strain (AID 161);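 also: 0% = growth of cultures given vehicle only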; conditions: S. cerevisiae sgs1 mgt1 strain, active compounds read high
Summary of the method: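 Compounds are added to genetically altered yeast, and growth is compared with cultures given vehicle alone to give percent inhibition.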

[9] = NCI Yeast Anticancer Drug Screen. Data for the CLN2oe strain (AID 163);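 also: 0% = growth of vehicle-only control cultures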; conditions: S. cerevisiae CLN2oe strain, active compounds read high
Summary of the method: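 Whole-cell yeast growth assay. A strain engineered for altered cell-cycle control received compound, and inhibition relative to vehicle-treated cultures was recorded.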

[10] = NCI Yeast Anticancer Drug Screen. Data for the cln2 rad14 strain (AID 165);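 also: 0% = growth equal to vehicle treated cultures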; conditions: S. cerevisiae cln2 rad14 strain, active compounds read high
Summary of the method: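 Yeast strain cln2 rad14, bearing defects in cell cycle control and DNA repair, serves as the test system; values reflect growth inhibition compared with vehicle.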

[11] = NCI Yeast Anticancer Drug Screen. Data for the bub3 strain (AID 167); conditions: S. cerevisiae bub3 mutant strain, active compounds read high
Summary of the method: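 Inhibition values come from growth of compound-treated mutant yeast normalised to vehicle-treated controls.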

[12] = NCI Yeast Anticancer Drug Screen. Data for the wt2 strain (AID 169);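 also: 0% = growth of vehicle-treated yeast cultures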; conditions: S. cerevisiae wt2 strain growth inhibition, active compounds read high
Summary of the method: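 Treated yeast vs. vehicle-treated yeast: growth inhibition determined.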

[13] = NCI Yeast Anticancer Drug Screen. Data for the mlh1 strain (AID 171);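 also: 0% = growth of vehicle-treated control cultures of the same strain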; conditions: S. cerevisiae mlh1 strain growth inhibition, active compounds read high
Summary of the method: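 A yeast strain with a defined genetic lesion serves as the test organism. Cultures receive compound or vehicle, and growth is measured.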

[14] = NCI Yeast Anticancer Drug Screen. Data for the mlh1 rad18 strain (AID 175); conditions: S. cerevisiae mlh1 rad18 strain growth inhibition, active compounds read high
Summary of the method: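 Steps: expose repair-defective yeast to compound; measure growth; express inhibition against vehicle-treated controls.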

[15] = NCI Yeast Anticancer Drug Screen. Data for the rad18 strain (AID 177); conditions: S. cerevisiae rad18 mutant growth inhibition, active compounds read high
Summary of the method: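 Measured value is growth inhibition of a yeast strain bearing a DNA repair alteration, referenced to vehicle-treated cells.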

[16] = at 5.0 µM (retest, dose inferred, filed as 0.5)
[17] = at 50.0 µM (retest, dose inferred, filed as 5.0)

CCCCc1nnc(NS(=O)(=O)c2ccc(C)cc2)s1
growth inhibition ([1]; at 1.2 µM): -14% | growth inhibition ([1]; at 3.7 µM): -20% | growth inhibition ([1]; at 11.0 µM): -3% | growth inhibition ([1]; at 33.0 µM): 37% | growth inhibition ([1]; at 100.0 µM): 83% (active) | growth inhibition ([2]; at 1.2 µM): -35% | growth inhibition ([2]; at 3.7 µM): -32% | growth inhibition ([2]; at 11.0 µM): -18% | growth inhibition ([2]; at 33.0 µM): 19% | growth inhibition ([2]; at 100.0 µM): 84% (active) | growth inhibition ([3]; at 1.2 µM): -29% | growth inhibition ([3]; at 3.7 µM): -34% | growth inhibition ([3]; at 11.0 µM): -30% | growth inhibition ([3]; at 33.0 µM): -21% | growth inhibition ([3]; at 100.0 µM): -35% | growth inhibition ([4]; at 1.2 µM): -25% | growth inhibition ([4]; at 3.7 µM): -28% | growth inhibition ([4]; at 11.0 µM): -12% | growth inhibition ([4]; at 33.0 µM): 25% | growth inhibition ([4]; at 100.0 µM): 85% (active) | growth inhibition ([5]; at 1.2 µM): -15% | growth inhibition ([5]; at 3.7 µM): -13% | growth inhibition [5, 16]: 48% | growth inhibition ([5]; at 11.0 µM): 0% | growth inhibition ([5]; at 33.0 µM): 45% | growth inhibition [5, 17]: 94% (active) | growth inhibition ([5]; at 50.0 µM): 72% (active) | growth inhibition ([5]; at 100.0 µM): 86% (active) | growth inhibition ([6]; at 1.2 µM): -21% | growth inhibition ([6]; at 3.7 µM): -19% | growth inhibition [6, 16]: 70% (active) | growth inhibition ([6]; at 11.0 µM): -3% | growth inhibition ([6]; at 33.0 µM): 31% | growth inhibition [6, 17]: 94% (active) | growth inhibition ([6]; at 50.0 µM): 50.3% | growth inhibition ([6]; at 100.0 µM): 81% (active) | growth inhibition ([7]; at 1.2 µM): -51% | growth inhibition ([7]; at 3.7 µM): -45% | growth inhibition ([7]; at 11.0 µM): -34% | growth inhibition ([7]; at 33.0 µM): 6% | growth inhibition ([7]; at 100.0 µM): 82% (active) | growth inhibition [8, 16]: -24% | growth inhibition [8, 17]: 31% | growth inhibition ([8]; at 50.0 µM): 72% (active) | growth inhibition ([9]; at 1.2 µM): 0% | growth inhibition ([9]; at 3.7 µM): 2% | growth inhibition ([9]; at 11.0 µM): 15% | growth inhibition ([9]; at 33.0 µM): 20% | growth inhibition ([9]; at 100.0 µM): 87% (active) | growth inhibition [10, 16]: 35% | growth inhibition [10, 17]: 56% | growth inhibition ([10]; at 50.0 µM): 49.5% | growth inhibition ([11]; at 1.2 µM): -4% | growth inhibition ([11]; at 3.7 µM): 9% | growth inhibition [11, 16]: 27% | growth inhibition ([11]; at 11.0 µM): 15% | growth inhibition ([11]; at 33.0 µM): 47% | growth inhibition [11, 17]: 61% | growth inhibition ([11]; at 50.0 µM): 68.2% | growth inhibition ([11]; at 100.0 µM): 85% (active) | growth inhibition ([12]; at 1.2 µM): -28% | growth inhibition ([12]; at 3.7 µM): -22% | growth inhibition ([12]; at 11.0 µM): -10% | growth inhibition ([12]; at 33.0 µM): 20% | growth inhibition ([12]; at 100.0 µM): 80% (active) | growth inhibition ([13]; at 1.2 µM): -32% | growth inhibition ([13]; at 3.7 µM): -43% | growth inhibition ([13]; at 11.0 µM): -24% | growth inhibition ([13]; at 33.0 µM): 23% | growth inhibition ([13]; at 100.0 µM): 74% (active) | growth inhibition [14, 16]: 77% (active) | growth inhibition [14, 17]: 99% (active) | growth inhibition ([14]; at 50.0 µM): 59.1% | growth inhibition ([15]; at 1.2 µM): -12% | growth inhibition ([15]; at 3.7 µM): 4% | growth inhibition ([15]; at 11.0 µM): 15% | growth inhibition ([15]; at 33.0 µM): 36% | growth inhibition ([15]; at 100.0 µM): 86% (active)
